Measured values published in paper PMC7862700, “An all-to-all approach to the identification of sequence-specific readers for epigenetic DNA modifications on cytosine”.

Assays:
Assay in all cases: DAPPL (digital affinity profiling via proximity ligation, sequencing); 10 mM Tris-HCl pH 7.5, 50 mM NaCl, 1 mM DTT, 4% glycerol, room temperature, 30 min; GST-TFs on glutathione beads, 16-mer random dsDNA library, 0.1% formaldehyde crosslink after washing; high values mean tight binding
Details in all cases: protein: recombinant; tags: N-terminal GST; dsDNA, one strand shown
ELF1 = ELF1 (Homo sapiens, UniProt P32519 1-619)
Summary of the method: (§1)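 GST fusions of human transcription factors were expressed in yeast and captured with glutathione beads. Once given DNA barcodes and pooled alongside a tag-only sample, they were incubated for 30 min at room temperature with 200 nmole of a random double-stranded 16-mer DNA library in Tris/NaCl/DTT/glycerol buffer, then washed, crosslinked (0.1% formaldehyde), proximity-ligated, PCR-amplified and sequenced on an Illumina NextSeq500. The binding signal of each hexamer is its read frequency for a factor divided by its frequency for the tag-only sample.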

EHF = biological target: T1, EHF (Homo sapiens, UniProt Q9NZC4 1-300)
T1 sequence: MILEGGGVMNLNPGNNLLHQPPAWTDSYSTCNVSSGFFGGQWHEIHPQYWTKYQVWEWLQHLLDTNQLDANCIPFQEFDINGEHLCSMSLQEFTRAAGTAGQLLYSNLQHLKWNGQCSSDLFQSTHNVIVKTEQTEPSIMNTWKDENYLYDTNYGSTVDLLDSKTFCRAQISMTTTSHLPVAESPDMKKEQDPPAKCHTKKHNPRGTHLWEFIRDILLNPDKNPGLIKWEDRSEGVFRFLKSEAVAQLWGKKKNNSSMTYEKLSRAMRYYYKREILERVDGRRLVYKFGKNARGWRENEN
Summary of the method: as §1

ELK3 = biological target: T2, ELK3 (Homo sapiens, UniProt P41970 1-407)
T2 sequence: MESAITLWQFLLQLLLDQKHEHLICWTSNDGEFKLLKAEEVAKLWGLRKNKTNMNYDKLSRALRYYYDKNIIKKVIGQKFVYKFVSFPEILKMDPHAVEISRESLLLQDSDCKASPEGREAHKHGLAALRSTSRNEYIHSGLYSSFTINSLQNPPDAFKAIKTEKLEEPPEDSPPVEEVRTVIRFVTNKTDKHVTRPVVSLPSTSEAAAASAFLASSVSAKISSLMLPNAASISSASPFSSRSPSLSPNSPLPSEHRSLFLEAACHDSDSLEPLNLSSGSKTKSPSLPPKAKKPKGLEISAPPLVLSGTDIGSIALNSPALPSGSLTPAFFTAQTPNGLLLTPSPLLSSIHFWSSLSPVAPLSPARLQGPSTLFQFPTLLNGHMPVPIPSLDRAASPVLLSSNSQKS
Summary of the method: as §1

SPIC = biological target: T3, SPIC (Homo sapiens, UniProt Q8N5J4 1-248)
T3 sequence: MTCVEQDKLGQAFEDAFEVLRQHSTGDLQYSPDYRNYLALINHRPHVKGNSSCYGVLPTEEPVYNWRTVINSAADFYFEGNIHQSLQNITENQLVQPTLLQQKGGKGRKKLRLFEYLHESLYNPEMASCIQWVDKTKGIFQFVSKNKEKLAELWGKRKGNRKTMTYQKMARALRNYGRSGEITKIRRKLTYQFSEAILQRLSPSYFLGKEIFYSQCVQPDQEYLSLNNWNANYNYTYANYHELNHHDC
Summary of the method: as §1

ELF4 = ELF4 (Homo sapiens, UniProt Q99607 1-663)
Summary of the method: as §1

ELK4 = biological target: T4, ELK4 (Homo sapiens, UniProt P28324-2 1-405)
T4 sequence: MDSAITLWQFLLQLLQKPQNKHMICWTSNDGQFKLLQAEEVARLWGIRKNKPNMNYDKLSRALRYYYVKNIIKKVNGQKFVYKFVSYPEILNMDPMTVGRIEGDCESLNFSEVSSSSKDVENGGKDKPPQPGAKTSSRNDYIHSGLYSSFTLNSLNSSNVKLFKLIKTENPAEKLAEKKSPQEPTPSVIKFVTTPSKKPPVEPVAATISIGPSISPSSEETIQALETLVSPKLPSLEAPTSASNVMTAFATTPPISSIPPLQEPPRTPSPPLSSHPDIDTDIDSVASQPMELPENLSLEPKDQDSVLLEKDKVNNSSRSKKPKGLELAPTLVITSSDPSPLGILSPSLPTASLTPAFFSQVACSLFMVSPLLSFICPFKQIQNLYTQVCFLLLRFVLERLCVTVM
Summary of the method: as §1

ELF3 = biological target: T5, ELF3 (Homo sapiens, UniProt P78545 1-371)
T5 sequence: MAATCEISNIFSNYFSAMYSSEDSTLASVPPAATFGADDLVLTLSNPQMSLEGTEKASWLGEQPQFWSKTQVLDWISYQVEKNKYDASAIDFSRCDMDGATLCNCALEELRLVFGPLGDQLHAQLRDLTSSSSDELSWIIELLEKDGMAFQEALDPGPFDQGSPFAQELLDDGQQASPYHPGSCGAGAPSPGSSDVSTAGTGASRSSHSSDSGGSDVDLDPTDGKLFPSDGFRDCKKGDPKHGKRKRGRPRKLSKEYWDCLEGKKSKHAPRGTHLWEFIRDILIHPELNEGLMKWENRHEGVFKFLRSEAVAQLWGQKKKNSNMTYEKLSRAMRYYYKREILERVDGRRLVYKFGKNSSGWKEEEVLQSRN
Summary of the method: as §1

ERF = biological target: T6, ERF (Homo sapiens, UniProt P50548 1-548)
T6 sequence: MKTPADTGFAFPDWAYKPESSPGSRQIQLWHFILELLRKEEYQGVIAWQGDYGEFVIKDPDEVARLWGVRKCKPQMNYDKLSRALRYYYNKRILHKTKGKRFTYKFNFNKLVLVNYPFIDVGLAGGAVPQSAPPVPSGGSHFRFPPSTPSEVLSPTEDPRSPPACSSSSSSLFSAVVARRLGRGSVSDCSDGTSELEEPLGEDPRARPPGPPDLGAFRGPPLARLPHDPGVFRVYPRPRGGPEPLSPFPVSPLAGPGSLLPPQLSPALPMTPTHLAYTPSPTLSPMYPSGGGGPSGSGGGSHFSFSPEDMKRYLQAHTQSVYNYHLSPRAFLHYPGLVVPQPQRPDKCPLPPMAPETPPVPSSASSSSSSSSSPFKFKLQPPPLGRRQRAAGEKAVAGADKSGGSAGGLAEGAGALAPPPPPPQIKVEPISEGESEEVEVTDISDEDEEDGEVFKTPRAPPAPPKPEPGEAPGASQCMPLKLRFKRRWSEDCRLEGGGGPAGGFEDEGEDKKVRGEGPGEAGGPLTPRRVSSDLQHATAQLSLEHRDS
Summary of the method: as §1

ETS2 = biological target: T7, ETS2 (Homo sapiens, UniProt P15036 1-469)
T7 sequence: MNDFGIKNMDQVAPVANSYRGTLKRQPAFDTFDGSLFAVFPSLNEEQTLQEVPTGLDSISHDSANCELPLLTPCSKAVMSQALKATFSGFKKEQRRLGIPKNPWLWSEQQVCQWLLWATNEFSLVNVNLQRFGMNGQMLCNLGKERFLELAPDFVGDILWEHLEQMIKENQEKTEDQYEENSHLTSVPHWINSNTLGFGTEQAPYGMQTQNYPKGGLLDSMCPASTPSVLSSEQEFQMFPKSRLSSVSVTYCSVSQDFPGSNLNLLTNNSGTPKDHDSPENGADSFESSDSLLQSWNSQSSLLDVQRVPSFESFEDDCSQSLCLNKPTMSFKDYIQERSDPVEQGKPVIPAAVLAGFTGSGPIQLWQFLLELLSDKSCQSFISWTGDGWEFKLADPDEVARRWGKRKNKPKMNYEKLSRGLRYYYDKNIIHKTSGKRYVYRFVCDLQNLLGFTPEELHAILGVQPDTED
Summary of the method: as §1

SPDEF = biological target: T8, SPDEF (Homo sapiens, UniProt O95238 1-335)
T8 sequence: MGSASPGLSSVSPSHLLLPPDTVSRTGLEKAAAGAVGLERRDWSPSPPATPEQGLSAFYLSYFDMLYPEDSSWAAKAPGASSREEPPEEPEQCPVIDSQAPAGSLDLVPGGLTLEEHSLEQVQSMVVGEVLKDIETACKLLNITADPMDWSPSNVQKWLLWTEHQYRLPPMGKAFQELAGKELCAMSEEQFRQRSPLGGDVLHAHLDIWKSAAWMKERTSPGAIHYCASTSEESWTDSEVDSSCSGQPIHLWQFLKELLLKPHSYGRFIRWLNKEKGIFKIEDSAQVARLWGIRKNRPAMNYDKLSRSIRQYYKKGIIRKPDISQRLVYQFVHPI
Summary of the method: as §1

ETV6 = ETV6 (Homo sapiens, UniProt P41212 1-452)
Summary of the method: as §1

GABPA = biological target: T9, GABPA (Homo sapiens, UniProt Q06546 1-454)
T9 sequence: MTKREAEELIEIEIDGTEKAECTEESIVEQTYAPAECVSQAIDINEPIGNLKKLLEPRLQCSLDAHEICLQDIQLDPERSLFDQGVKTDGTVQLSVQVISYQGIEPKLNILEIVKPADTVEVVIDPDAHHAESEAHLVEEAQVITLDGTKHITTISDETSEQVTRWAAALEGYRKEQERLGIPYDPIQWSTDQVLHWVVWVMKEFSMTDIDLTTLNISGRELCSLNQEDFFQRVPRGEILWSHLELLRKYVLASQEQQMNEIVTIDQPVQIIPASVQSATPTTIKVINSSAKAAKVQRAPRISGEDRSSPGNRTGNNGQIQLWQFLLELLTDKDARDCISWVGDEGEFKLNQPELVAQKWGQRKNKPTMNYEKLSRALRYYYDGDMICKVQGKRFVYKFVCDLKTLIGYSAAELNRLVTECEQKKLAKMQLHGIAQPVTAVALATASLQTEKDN
Summary of the method: as §1

ERG = biological target: T10, ERG (Homo sapiens, UniProt P11308 1-479)
T10 sequence: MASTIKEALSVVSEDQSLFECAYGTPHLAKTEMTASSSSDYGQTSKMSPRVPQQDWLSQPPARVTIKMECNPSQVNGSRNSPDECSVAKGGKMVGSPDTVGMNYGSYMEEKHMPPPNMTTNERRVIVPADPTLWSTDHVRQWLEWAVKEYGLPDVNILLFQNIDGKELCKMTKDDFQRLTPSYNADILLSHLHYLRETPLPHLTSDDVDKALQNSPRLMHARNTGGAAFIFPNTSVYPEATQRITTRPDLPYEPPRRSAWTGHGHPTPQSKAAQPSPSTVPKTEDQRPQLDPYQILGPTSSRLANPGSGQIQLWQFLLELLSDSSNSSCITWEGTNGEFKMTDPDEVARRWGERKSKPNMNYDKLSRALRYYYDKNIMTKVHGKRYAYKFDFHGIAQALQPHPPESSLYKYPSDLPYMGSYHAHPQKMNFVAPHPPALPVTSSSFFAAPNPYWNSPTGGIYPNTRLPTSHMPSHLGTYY
Summary of the method: as §1

ETV1 = ETV1 (Homo sapiens, UniProt P50549 1-477)
Summary of the method: as §1

ETV3L = biological target: T11, ETV3L (Homo sapiens, UniProt Q6ZN32 1-361)
T11 sequence: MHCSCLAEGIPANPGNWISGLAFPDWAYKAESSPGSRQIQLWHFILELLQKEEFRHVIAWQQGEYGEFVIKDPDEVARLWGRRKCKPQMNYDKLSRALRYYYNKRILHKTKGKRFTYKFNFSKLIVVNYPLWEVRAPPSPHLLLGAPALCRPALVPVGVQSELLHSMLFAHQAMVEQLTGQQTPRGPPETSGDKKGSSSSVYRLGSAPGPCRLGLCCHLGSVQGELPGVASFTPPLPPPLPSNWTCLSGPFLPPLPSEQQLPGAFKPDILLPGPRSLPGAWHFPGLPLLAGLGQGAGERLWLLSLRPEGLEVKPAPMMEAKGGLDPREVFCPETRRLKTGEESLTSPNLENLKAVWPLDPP
Summary of the method: as §1

ETV7 = biological target: T12, ETV7 (Homo sapiens, UniProt Q9Y603 1-341)
T12 sequence: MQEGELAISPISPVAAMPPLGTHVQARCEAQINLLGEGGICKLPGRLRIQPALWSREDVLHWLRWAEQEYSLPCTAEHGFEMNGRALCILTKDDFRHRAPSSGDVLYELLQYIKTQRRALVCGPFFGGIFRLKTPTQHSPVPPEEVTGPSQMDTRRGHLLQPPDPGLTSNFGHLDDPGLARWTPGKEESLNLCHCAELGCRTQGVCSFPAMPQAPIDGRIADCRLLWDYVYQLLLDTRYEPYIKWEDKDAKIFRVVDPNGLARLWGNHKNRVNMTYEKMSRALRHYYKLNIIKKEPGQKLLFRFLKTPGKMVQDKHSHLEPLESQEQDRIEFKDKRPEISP
Summary of the method: as §1

ETV3 = biological target: T13, ETV3 (Homo sapiens, UniProt P41162-2 1-143)
T13 sequence: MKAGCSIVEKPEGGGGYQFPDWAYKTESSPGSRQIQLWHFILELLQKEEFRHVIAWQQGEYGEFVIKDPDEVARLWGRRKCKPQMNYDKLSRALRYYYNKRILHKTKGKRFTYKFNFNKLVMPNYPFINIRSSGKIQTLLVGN
Summary of the method: as §1

ELF1, sequence (P32519 whole entry, the tested form may be a part): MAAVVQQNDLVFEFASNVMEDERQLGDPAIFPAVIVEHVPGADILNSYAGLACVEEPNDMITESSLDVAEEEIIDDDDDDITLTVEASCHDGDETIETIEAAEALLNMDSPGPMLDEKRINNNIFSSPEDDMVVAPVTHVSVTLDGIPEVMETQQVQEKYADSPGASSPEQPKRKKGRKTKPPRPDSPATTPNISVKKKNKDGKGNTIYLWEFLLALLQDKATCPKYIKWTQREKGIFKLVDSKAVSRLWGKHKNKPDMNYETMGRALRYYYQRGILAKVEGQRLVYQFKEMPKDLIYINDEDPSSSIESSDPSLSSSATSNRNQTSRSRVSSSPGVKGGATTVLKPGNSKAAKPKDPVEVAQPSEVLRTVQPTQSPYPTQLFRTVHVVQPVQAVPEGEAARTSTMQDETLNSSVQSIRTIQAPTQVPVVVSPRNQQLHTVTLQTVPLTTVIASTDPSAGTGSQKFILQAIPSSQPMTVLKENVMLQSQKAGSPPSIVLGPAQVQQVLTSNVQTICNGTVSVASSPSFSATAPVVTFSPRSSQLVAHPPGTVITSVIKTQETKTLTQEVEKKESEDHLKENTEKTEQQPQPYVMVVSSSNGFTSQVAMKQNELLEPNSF
ELF4, sequence (Q99607 whole entry): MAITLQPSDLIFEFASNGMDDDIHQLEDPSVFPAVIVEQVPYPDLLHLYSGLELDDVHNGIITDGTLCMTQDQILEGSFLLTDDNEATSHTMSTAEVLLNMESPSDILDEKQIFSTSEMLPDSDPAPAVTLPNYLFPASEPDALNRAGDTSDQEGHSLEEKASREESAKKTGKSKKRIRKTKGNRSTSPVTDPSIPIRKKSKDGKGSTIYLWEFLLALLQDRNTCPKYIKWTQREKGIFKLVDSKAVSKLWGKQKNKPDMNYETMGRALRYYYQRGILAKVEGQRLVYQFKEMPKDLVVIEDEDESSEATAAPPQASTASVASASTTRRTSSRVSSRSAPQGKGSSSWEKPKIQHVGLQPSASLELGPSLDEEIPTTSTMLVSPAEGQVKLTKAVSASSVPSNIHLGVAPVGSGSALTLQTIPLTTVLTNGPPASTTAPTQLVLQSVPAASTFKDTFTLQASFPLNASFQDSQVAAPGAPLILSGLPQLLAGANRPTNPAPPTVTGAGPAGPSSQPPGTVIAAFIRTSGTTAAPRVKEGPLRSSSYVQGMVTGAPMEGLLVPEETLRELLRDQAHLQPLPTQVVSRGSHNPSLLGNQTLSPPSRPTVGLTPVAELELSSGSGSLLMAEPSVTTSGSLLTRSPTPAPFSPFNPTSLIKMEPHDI
ETV1, sequence (P50549 whole entry): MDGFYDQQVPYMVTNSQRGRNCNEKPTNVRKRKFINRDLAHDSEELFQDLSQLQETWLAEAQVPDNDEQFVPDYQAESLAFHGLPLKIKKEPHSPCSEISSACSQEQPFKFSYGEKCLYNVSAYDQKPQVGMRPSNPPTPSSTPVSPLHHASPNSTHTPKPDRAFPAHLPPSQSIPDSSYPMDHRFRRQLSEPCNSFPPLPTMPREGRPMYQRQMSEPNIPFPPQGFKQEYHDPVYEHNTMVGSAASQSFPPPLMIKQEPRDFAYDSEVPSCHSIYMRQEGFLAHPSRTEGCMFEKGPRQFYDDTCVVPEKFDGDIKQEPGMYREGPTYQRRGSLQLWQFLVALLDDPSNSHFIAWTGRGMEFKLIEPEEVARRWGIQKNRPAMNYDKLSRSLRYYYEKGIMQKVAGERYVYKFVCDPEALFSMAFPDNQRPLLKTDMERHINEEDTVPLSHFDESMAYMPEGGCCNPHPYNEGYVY
ETV6, sequence (P41212 whole entry): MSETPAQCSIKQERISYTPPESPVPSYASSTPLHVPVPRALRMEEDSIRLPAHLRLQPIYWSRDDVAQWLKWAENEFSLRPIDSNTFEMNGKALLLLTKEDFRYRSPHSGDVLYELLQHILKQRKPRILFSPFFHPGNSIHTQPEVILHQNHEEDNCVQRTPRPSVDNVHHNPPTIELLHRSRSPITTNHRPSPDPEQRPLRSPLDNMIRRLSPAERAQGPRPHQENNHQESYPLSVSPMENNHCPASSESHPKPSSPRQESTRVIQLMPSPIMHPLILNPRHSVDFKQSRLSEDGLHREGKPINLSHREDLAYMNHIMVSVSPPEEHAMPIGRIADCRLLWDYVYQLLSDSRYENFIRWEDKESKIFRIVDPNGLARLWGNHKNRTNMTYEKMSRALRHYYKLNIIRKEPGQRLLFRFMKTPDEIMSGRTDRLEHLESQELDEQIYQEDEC

Sequence	binding signal (ELF1)	binding signal (EHF)	binding signal (ELK3)	binding signal (SPIC)	binding signal (ELF4)	binding signal (ELK4)	binding signal (ELF3)	binding signal (ERF)	binding signal (ETS2)	binding signal (SPDEF)	binding signal (ETV6)	binding signal (GABPA)	binding signal (ERG)	binding signal (ETV1)	binding signal (ETV3L)	binding signal (ETV7)	binding signal (ETV3)
GATTTA	1 fold enrichment (6-mer frequency, TF over GST control)	1.11 fold enrichment (6-mer frequency, TF over GST control)	1.08 fold enrichment (6-mer frequency, TF over GST control)	1.02 fold enrichment (6-mer frequency, TF over GST control)	1.05 fold enrichment (6-mer frequency, TF over GST control)	1.02 fold enrichment (6-mer frequency, TF over GST control)	1.02 fold enrichment (6-mer frequency, TF over GST control)	1.02 fold enrichment (6-mer frequency, TF over GST control)	1 fold enrichment (6-mer frequency, TF over GST control)	1.08 fold enrichment (6-mer frequency, TF over GST control)	1.05 fold enrichment (6-mer frequency, TF over GST control)						
TCTAGA	1 fold enrichment (6-mer frequency, TF over GST control)	1.11 fold enrichment (6-mer frequency, TF over GST control)	1.18 fold enrichment (6-mer frequency, TF over GST control)	1.05 fold enrichment (6-mer frequency, TF over GST control)				1.03 fold enrichment (6-mer frequency, TF over GST control)	1.05 fold enrichment (6-mer frequency, TF over GST control)			1.02 fold enrichment (6-mer frequency, TF over GST control)	1 fold enrichment (6-mer frequency, TF over GST control)	1.02 fold enrichment (6-mer frequency, TF over GST control)	1.03 fold enrichment (6-mer frequency, TF over GST control)	1.03 fold enrichment (6-mer frequency, TF over GST control)	1.04 fold enrichment (6-mer frequency, TF over GST control)
